Laboratory results published in PubChem BioAssay AID2155 (National Center for Advancing Translational Sciences (NCATS), 2009).
The source made the active and inactive calls. The call rests on the fitted dose curve.

Each molecule was assayed against Polyunsaturated fatty acid lipoxygenase ALOX15 (Homo sapiens) (UniProt P16050) (assay: Cuvette-Based Assay fo Inhibitors of 15-hLO-1 (15-human lipoxygenase 1): Series 1 - Round 1). Conditions: purified 15-hLO-1, cuvette UV 234 nm product formation.
Text: Assay Provider: Holman, T.R., University of California, Santa Cruz Screening Center PI: Austin, Christopher P. Screening Center: NIH Chemical Genomics Center Human lipoxygenase 15hLO-1 is a member of the closely related lipoxygenase family of enzymes which catalyze the site-specific oxidation of arachidonic acid to various hormone precursor molecules and as such is a candidate for drug development in a variety of disease areas, such as cancer and inflammation. The enzyme activity of 15hLO-1 was determined by a direct measurement of product formation by monitoring the absorbance at 234 nm in a 2 mL cuvette. IC50 values of inhibitors were obtained by measuring the enzymatic rate at a variety of concentrations (Carroll et al, Segraves et al). A purified preparation of human 15hLO-1 was supplied by Professor Ted Holman, University of California, Santa Cruz. This assay is includes some confirmation and follow-up compounds for related primary screening assay AID 887. The follow-up compounds focus on analogues of current lead 15hLO-1 inhibitor series.
For control experiments, 2 mL of substrate buffer (7 uM arachidonic acid / 25 mM HEPES / 0.01% (v/v) Triton X-100, pH 7.5) was aliquoted in a cuvette with a magnetic stir bar. After equilibrium was ensured, an aliquot of inhibitor solvent was added (DMSO or MeOH), and equilibrium was once again assured. The reaction was started by adding enzyme to the cuvette and the reaction was followed until completed. The inhibition experiments were performed as above, except the actual inhibitory compound was added instead of vehicle. To achieve an IC50, typically 5 concentrations of the inhibitor were studied. If the inhibitor concentration was constant, then five different reaction volumes were used. Step \ Parameter \ Value \ Description 1; UV-Vis; 234 nm; Equilibration 2; Reagent; 2 mL; Substrate buffer 3; UV-Vis; 234 nm; Equilibration 4; Reagent; varies; Compound 5; UV-Vis; 234 nm; Equilibration 6; Reagent; 50-200 nM; Enzyme 15hLO-1 7; UV-Vis; 234 nm; Enzymatic reaction Step \ Notes 1. Blank cuvette to air. 2. 7 uM AA, 25 mM HEPES, 0.01% Triton X-100, pH 7.5. 3. No change in absorbance ensured. 4. Compound vehicle or compound in various concentrations depending on potency. 5. No change in absorbance ensured. 6. Enzyme concentration to achieve reaction rate between 0.02 and 0.04 AU/s. 7. Enzymatic reaction visualized until completion.

Polyunsaturated fatty acid lipoxygenase ALOX15 (Homo sapiens), sequence (P16050 whole entry, looked up): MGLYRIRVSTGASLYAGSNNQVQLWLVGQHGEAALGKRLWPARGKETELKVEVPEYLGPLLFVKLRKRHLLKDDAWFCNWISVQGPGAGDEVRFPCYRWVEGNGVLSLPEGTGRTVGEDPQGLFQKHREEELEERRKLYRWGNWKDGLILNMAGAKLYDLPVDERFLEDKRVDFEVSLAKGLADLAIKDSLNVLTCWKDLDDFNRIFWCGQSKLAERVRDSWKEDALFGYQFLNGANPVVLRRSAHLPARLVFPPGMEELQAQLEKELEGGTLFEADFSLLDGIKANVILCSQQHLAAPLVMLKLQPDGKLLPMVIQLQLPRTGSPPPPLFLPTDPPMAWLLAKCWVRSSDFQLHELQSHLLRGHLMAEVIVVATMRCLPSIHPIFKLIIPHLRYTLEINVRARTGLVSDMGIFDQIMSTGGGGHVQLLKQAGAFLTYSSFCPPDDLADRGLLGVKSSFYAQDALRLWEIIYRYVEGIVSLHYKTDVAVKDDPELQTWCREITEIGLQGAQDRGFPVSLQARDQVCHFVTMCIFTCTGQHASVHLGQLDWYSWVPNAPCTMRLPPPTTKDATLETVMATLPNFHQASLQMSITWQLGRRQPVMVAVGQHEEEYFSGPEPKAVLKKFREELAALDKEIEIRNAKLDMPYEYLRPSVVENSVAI

Potency, active:
OCC#CCSc1nnc(-c2cccc3ccccc23)o1 1000 nM
O=C(OCC#CCSc1nnc(-c2cccc3ccccc23)o1)c1cnc[nH]1 1000 nM
O=C(OCC#CCSc1nnc(-c2cccc3ccccc23)s1)c1cccs1 25000 nM
O=C(NCC#CCSc1nnc(-c2cccc3ccccc23)o1)c1cccs1 1000 nM
O=C(OCC#CCSc1nnc(-c2cccc3ccccc23)o1)c1ccc(Br)cc1 16 nM
COc1ccc(C(=O)OCC#CCSc2nnc(-c3cccc4ccccc34)o2)cc1 22 nM
CC(C)Nc1oc(-c2cccc3ccccc23)nc1C#N 190 nM
O=C(OCC#CCNc1nnc(-c2cccc3ccccc23)o1)c1cccs1 1000 nM
N#Cc1nc(-c2cccc3ccccc23)oc1NCC#CCOC(=O)c1cccs1 25000 nM
C=CCNc1nnc(-c2cccc3ccccc23)o1 1000 nM
O=C(OCC#CCSc1nnc(-c2cccc3ccccc23)o1)c1ccc(Cl)cc1 18 nM
